Test results: article PMC4336329 (PLoS ONE, 2015)
About 2,200 (0.71%) of roughly 310,000 compounds showed an effect of 50% or more. Effects have a minus sign here. This excerpt belongs to a sample that is enriched for strong results.

Molecular target: human ether-à-go-go-related gene (hERG) potassium channel (human, UniProt Q12809)
Assay: primary screen, population patch clamp on CHO cells stably expressing hERG; higher = less effect of the substance

Chain of human ether-à-go-go-related gene (hERG) potassium channel (Q12809 whole entry, looked up): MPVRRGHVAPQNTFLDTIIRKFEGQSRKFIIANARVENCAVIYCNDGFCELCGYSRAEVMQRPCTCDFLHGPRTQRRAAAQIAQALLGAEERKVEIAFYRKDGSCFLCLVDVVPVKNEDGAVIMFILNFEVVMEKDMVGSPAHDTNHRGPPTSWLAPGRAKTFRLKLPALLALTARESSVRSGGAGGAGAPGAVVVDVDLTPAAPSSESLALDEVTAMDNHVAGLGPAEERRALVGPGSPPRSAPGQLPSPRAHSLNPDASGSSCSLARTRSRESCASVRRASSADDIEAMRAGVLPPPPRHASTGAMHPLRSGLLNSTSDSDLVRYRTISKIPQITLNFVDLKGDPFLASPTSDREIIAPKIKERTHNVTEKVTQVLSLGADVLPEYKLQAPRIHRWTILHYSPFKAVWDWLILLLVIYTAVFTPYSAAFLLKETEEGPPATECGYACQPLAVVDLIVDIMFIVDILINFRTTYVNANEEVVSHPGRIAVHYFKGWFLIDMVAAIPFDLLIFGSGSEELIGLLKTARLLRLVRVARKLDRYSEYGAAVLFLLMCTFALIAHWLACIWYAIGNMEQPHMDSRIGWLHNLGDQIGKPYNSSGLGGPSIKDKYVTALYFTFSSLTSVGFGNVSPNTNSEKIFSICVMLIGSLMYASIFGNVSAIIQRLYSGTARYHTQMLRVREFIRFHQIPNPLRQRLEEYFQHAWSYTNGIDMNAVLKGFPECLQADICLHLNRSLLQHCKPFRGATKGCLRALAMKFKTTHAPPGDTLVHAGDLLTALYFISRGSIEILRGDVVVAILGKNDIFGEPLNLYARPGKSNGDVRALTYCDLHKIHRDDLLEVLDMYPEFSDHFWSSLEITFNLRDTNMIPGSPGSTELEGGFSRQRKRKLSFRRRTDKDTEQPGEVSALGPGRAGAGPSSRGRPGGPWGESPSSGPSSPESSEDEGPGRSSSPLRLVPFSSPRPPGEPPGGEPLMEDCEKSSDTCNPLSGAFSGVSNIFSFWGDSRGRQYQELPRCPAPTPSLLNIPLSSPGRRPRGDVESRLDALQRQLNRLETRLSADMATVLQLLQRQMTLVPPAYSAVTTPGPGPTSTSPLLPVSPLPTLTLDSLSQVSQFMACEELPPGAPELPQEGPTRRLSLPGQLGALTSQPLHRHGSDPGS

Row | Compound | hERG current change (%, negative = inhibition) at 1uM
1 | Cc1ccc(NC(=O)Cn2cccc2C2=NC(c3ccccc3)CO2)c(C)c1 (stereo not shown) | 3.9%
2 | CC(NC(=O)C(C)N1C(=O)c2cccc([N+](=O)[O-])c2C1=O)c1ccccc1 (stereo not shown) | 14.9%
3 | CN(C)C(=O)Oc1ccc(OC(=O)c2ccccc2)cc1 | 10.4%
4 | CC1(C)CC(NC(=O)c2ccc(-c3ccc([N+](=O)[O-])cc3)o2)CC(C)(C)N1 | -3.5%
5 | Cc1nonc1OCCN1CCN(c2ccccc2[N+](=O)[O-])CC1.Cl | -2.31%
6 | CS(=O)(=O)N1CCN(C(=O)c2ccc(-c3ccccc3)cc2)CC1 | 9.18%
7 | COc1cc2c(cc1OC)CN(S(C)(=O)=O)CC2 | 16.5%
8 | O=C(c1cc(-c2ccccc2)on1)N1CCCc2ccccc21 | 8.2%
9 | Cc1ccc(C(=O)Nc2cccc(C(F)(F)F)c2)cc1NC(=O)c1csc(-c2ccncc2)n1 | -17.1%
10 | Cc1cccc(NS(=O)(=O)c2ccc(C(=O)NCC(C)(C)N3CCOCC3)cc2)c1C | -6.55%
11 | COc1ccc2oc(C(=O)c3ccccc3)c(NC(=O)CN3CCN(C)CC3)c2c1 | -12.2%
12 | CCCCNCC(O)(c1ccc(Cl)cc1)c1ccc(Cl)cc1 | -5.39%
13 | COc1ccc(OC)c(C(=O)CSc2nnc(Cc3cccs3)n2CCc2ccccc2)c1 | -6.84%
14 | Cc1ccc(C)c(NC(=O)C2CC(O)CN2C(=O)OCc2ccccc2)c1 (stereo not shown) | 2.34%
15 | COc1ccc(NC(=O)Nc2nnc(-c3ccco3)s2)cc1 | 12.3%
16 | O=C(c1ccc2c(c1)OCO2)C1CCCN(Cc2ccccn2)C1 (stereo not shown) | -13%
17 | Cc1ccc(C(=O)Cn2c(=N)n(CCN3CCOCC3)c3ccccc32)cc1.[Br-] | -20.3%
18 | CCc1ccc2oc(C(=O)N3CCN(c4ccccc4OC)CC3)cc(=O)c2c1 | -57.4%
19 | CNc1c([N+](=O)[O-])cnn1-c1ccccc1Cl | -13.4%
20 | CCOC(=O)C1CCN(c2cc(C)nc3ccc(OC)cc23)CC1 | -56.1%
21 | CC[n+]1c(/C=C/C=C/N(C(C)=O)c2ccccc2)sc2ccccc21.[I-] | -52.2%
22 | Cc1cccc(NC(=O)c2cc(NC(=O)c3ccccc3)ccc2N2CCCCC2)c1 | 3.79%

Row | Compound | hERG current change (%, negative = inhibition) at 1uM
23 | O=C(Cc1ccc(Cl)c(Cl)c1)Nc1ccc2[nH]c(=O)[nH]c2c1 | 4.75%
24 | Cc1ccc2[nH]c(=O)c(CN(CCCN(C)C)C(=O)Nc3cccc(Cl)c3)cc2c1 | -26.3%
25 | N#Cc1ccc(CN2CCN(C(=O)CC(NC(=O)c3ccccc3)c3ccccc3)CC2)cc1 (stereo not shown) | -84.7%
26 | O=C1CC2(CCN(C(=O)c3ccccc3Br)CC2)Oc2ccccc21 | -51.4%
27 | COc1cccc2sc(N(CCCN(C)C)C(=O)COc3ccc(Cl)cc3)nc12.Cl | -68.9%
28 | C/C=C/c1ccc(OCCNCc2ccccc2)c(OC)c1.O=C(O)C(=O)O | 4.38%
29 | COc1ccc(CCNC(=O)Cn2c([N+](=O)[O-])cnc2C)cc1OC | 8.24%
30 | Cl.N=c1n(CCN2CCCCC2)c2ccccc2n1CC(O)c1ccco1 (stereo not shown) | -4.15%
31 | CCOC(=O)c1cnc2ccc(OC)cc2c1NCCc1ccc(OC)c(OC)c1 | -69.5%
32 | N#Cc1cc2[nH]c3ccccc3c2[n+](-c2ccc([N+](=O)[O-])cc2)c1N.[Cl-] | -28.7%
33 | CCN(CC)CCn1c(=N)n(CC(O)COc2cccc(C)c2)c2ccccc21.Cl (stereo not shown) | -22.1%
34 | COc1ccccc1-n1c(-c2ccccc2)c[n+]2c1CCc1ccccc1-2.[Br-] | -34.7%
35 | CC(NC(=O)C1CCC1)c1ccc2c(c1)OCO2 (stereo not shown) | -3.43%
36 | CC(=O)N1CCN(C(=O)c2ccc(-c3cccc(C(F)(F)F)c3)o2)CC1 | -19.2%
37 | COc1ccc(C)cc1S(=O)(=O)N(C)CC(=O)N1CCC(C(N)=O)CC1 | 9.99%
38 | O=C(c1ccco1)N1CCN(C(=O)c2ccc(-c3ccccc3Cl)o2)CC1 | -13.8%
39 | COc1ccc(CCNC(=O)c2cccc([N+](=O)[O-])c2)cc1OC | 3.3%
40 | CCCCC(=O)Nc1ccc2c(c1)nc(CN1CCN(C(=O)OCC)CC1)n2C | 13.1%
41 | CCOC(=O)N1CCN(C(=O)Cn2cc3c(n2)CCCC3)CC1 | -51.2%
42 | O=C(NCCCn1ccnc1)/C(=C\c1cccs1)NC(=O)c1cccs1 | -27.6%
43 | CCCNC(=O)c1cc(S(=O)(=O)N2CCCCC2)ccc1N1CCOCC1 | -9.91%
44 | c1ccc2c(NC3CCCC3)nnc(NC3CCCC3)c2c1 | -70.4%

Row | Compound | hERG current change (%, negative = inhibition) at 1uM
45 | Cc1ccc(C(=O)N/C(=C\c2cccs2)C(=O)NCCCn2ccnc2)cc1 | -66%
46 | CC(=O)NC1CC2CCCC(C1)N2Cc1ccc(C)cc1 (stereo not shown) | -10.4%
47 | Cc1nc(SCC(=O)NC2CCCC2)[nH]c(=O)c1C | 6.4%
48 | COc1ccc(/C=N/NC(=O)c2cccnc2)cc1CN1CCc2cc(OC)c(OC)cc2C1C (stereo not shown) | 1.82%
49 | COC(=O)c1[nH]c2ccc(Br)cc2c1NC(=O)C(C)N1CCN(C2CCCCC2)CC1 (stereo not shown) | -82.6%
50 | NS(=O)(=O)c1ccc(CCNC(=O)c2cc([N+](=O)[O-])ccc2N2CCOCC2)cc1 | -6.06%
51 | O=C(N/N=C/c1ccccc1)C1CCCN1C(=O)c1cc([N+](=O)[O-])cc([N+](=O)[O-])c1 (stereo not shown) | 12.4%
52 | CCN(CC)CCNCc1ccc(Br)cc1OCC(=O)NCc1ccccc1.Cl | -7.7%
53 | CCn1nccc1C(=O)Nc1cc(Cl)ccc1Cl | 0.897%
54 | CCCc1cc(=O)oc2cc(C)cc(OCC(=O)NCCCn3ccnc3)c12 | -66.7%
55 | O=C(COC(=O)Cc1c(F)cccc1Cl)NCCC1=CCCCC1 | 7.46%
56 | COc1ccc(N(CC(=O)NCc2ccc(Cl)cc2)S(=O)(=O)c2c(C)n[nH]c2C)cc1 | 1.42%
57 | O=C(/C=C/c1ccccc1O)c1ccc(Cl)cc1 | 9.95%
58 | Cc1cccc(OCCNC(=O)CCNS(=O)(=O)c2ccc3ccccc3c2)c1 | 6.04%
59 | O=C(COc1ccc([N+](=O)[O-])cc1)Nc1ccc(S(=O)(=O)N2CCOCC2)cc1 | -55.1%
60 | CCC1CCCN1Cn1cnc2c([nH]c3ccc(C)cc32)c1=O (stereo not shown) | -54.9%
61 | COc1ccc(N2CCN(CC(O)c3c[nH]c4ccc(OC)cc34)CC2C)cc1 (stereo not shown) | -50.6%
62 | O=[N+]([O-])c1ccc(CN2CCC(Cc3ccccc3)CC2)cc1 | -9.62%
63 | Cc1ccc(CNC(=O)[C@H](C)NC(=O)C2CCN(C(=O)[C@@H](N)CC(C)C)CC2)cc1 | 6.77%
64 | COc1cccc(CC2(CO)CCCN(Cc3ccc(CN4CCCCC4)s3)C2)c1 (stereo not shown) | 0.717%
65 | Cc1cc(-c2ccc(C)c(S(=O)(=O)Nc3cc(C)on3)c2)on1 | 1.77%
66 | Cc1ccccc1NC(=O)CSc1ccc2nnc(-c3ccccn3)n2n1 | 7.85%

Row | Compound | hERG current change (%, negative = inhibition) at 1uM
67 | Cl.O=C(CN1CCN(C2CCCCC2)CC1)Nc1ccccc1-c1ccccc1 | -70%
68 | CCn1cc(C(=O)NCCCN2CCCCCC2)c(=O)c2cc(S(=O)(=O)N3CCc4ccccc4C3)ccc21 | -24.5%
69 | Cc1ccc(S(=O)(=O)N2CCC(C(=O)N3CCC3)CC2)cc1 | 11.3%
70 | Cc1ccc(NC(=O)/C=C/c2ccc([N+](=O)[O-])s2)cc1 | 13.2%
71 | CCOC(=O)C1(CC2CCCCO2)CCN(Cc2cc(F)ccc2-n2cccn2)CC1 (stereo not shown) | -14.9%
72 | COc1cccc(-c2nc(OC(C)C)c3ccccc3n2)c1 | 7.09%
73 | COc1cccc(C(=O)NCCCNC(=O)c2cccc(OC)c2)c1 | 12.4%
74 | O=C(COc1ccccc1)Nc1ccccc1C(=O)NCc1ccco1 | 6.35%
75 | Cc1cc(C)n2nc(C(=O)N3CCN(c4ccc([N+](=O)[O-])cc4)CC3)nc2n1 | -77.6%
76 | CCOC(=O)C1(CCc2ccccc2)CCN(Cc2ccc(NC(C)=O)cc2)CC1 | -72.5%
77 | COc1ccccc1CNC(=O)C(CCSC)NS(=O)(=O)c1ccc2c(c1)oc(=O)n2C (stereo not shown) | 15.7%
78 | CCc1cc2c(=O)n(Cc3ccco3)c(SCC(=O)NCC3CCCO3)nc2s1 (stereo not shown) | -60.5%
79 | CCn1c(=S)sc2c(=O)[nH]c(C)nc21 | 13.5%
80 | O=C(NCCCO)/C(=C/c1ccc(-c2cccc([N+](=O)[O-])c2)o1)NC(=O)c1ccccc1 | -4.53%
81 | Cc1nn(C)c(Cl)c1CN1CCCC(C(=O)Nc2cccc(-n3cccn3)c2)C1 (stereo not shown) | -3.6%
82 | N#Cc1c(N2CCCC(O)C2)nc(N)c2c(N)nc3c(c12)CC(=O)N3C12CC3CC(CC(C3)C1)C2 (stereo not shown) | 8.76%
83 | COc1cc2c(cc1OC)CN(C(=O)COc1ccccc1[N+](=O)[O-])CC2 | 9.5%
84 | O=C(CCn1c(=O)c2ccccc2n(Cc2cccnc2)c1=O)NCc1ccc2c(c1)OCO2 | 9.51%
85 | COC(=O)c1ccc(CSc2nncn2C)cc1 | -4.1%
86 | COc1cccc(C(=O)C2CCCN(C/C=C/c3ccccc3OC)C2)c1 (stereo not shown) | -2.82%
87 | Cc1ccccc1N1CCN(CCCN2C(=O)CC(=C(c3ccccc3)c3ccccc3)C2=O)CC1 | 3.79%
88 | C/C=C(\C)C(=O)NCCN1C2=NC[C@H](C)N2C[C@@H]1Cc1ccc(OC)cc1 | 7.75%
